Data reported in PubChem BioAssay AID707 (Columbia University Molecular Screening Center, 2007).
Hit rate of the full screen: of about 91,000 compounds, about 310 (0.34%) were called active. Cut-off read from the data, not from the text of the source: active = inhibition above about 80%; inactive = the rest. The full list was thinned out, with actives kept by preference.

These compounds were tested against Bifunctional epoxide hydrolase 2 (Homo sapiens) (UniProt P34913) (assay: soluble epoxide hydrolase inhibitors, primary screen, biochemical, human sEH (AID 707)). Details: recombinant human sEH enzymatic activity assay; at 2 µM; stronger effect = higher value.
Chain of Bifunctional epoxide hydrolase 2 (Homo sapiens) (P34913 whole entry, looked up): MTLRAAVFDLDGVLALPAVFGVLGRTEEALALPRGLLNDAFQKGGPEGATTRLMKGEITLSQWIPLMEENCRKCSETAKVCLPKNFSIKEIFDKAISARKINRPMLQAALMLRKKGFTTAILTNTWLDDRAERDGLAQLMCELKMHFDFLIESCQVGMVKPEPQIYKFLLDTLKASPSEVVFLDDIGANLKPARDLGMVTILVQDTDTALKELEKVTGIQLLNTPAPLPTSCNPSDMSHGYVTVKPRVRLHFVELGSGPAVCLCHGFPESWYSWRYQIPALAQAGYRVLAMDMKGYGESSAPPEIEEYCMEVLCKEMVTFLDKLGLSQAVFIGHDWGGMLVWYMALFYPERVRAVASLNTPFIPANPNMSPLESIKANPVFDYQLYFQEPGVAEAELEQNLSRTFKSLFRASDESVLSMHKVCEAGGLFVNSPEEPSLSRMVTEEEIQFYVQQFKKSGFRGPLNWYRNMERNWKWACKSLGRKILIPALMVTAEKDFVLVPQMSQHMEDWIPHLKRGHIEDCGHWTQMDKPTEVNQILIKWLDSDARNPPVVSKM

Structure (SMILES) | inhibition
Cc1ccc(-c2csc(N(Cc3ccco3)C(=O)c3cccs3)n2)cc1 | -9.9% (inactive)
Cc1cccc(NC(=O)c2ccc(OCC(=O)NCc3ccccc3)cc2)c1C | 3.8% (inactive)
COc1ccc2c(c1OC)C(=O)c1ccccc1C2=O | -2.2% (inactive)
O=Cc1c(N2CCN(c3cccc(Cl)c3)CC2)nc2ccccn2c1=O | 1.4% (inactive)
Cc1ccc(-c2nc3ccccc3[nH]2)cc1NC(=O)c1sc2ccccc2c1Cl | 10.9% (inactive)
CCOc1ccc(C(=O)NC2CCN(S(=O)(=O)CC)CC2)cc1 | -0.5% (inactive)
CS(=O)(=O)N1CCN(c2ccc(C(=O)NC3C4CC5CC(C4)CC3C5)cc2[N+](=O)[O-])CC1 (stereo not given) | -10.1% (inactive)
COc1ccc(OCC(=O)NN2Cc3ccccc3C2=N)cc1 | 4.7% (inactive)
C/C(=N/NC(=O)c1ccc(NC(=O)c2ccc(F)cc2)cc1)c1ccccc1 | -3.4% (inactive)
COc1ccc(/C=C2\CCCC3C2=NN(C(=O)c2scnc2C)C3c2ccc(OC)cc2)cc1 (stereo not given) | -10.6% (inactive)
COc1ccc(C)cc1NC(=O)CCC(=O)Nc1nnc(C(F)(F)F)s1 | 15.2% (inactive)
COc1ccccc1CSc1nc2ccccc2[nH]1 | -2.6% (inactive)
C=CCn1c(-c2ccc(Cl)cc2)ccc(C#N)c1=O | -0.8% (inactive)
Cc1ccc(/C=N/NC(=O)C(NC(=O)c2ccccc2)c2n[nH]c(=O)c3ccccc23)cc1 (stereo not given) | -0.8% (inactive)
CC1=NN(C(=O)Cc2ccc(C)cc2)C(O)(c2cccnc2)C1 (stereo not given) | 3.6% (inactive)
C=CCOC(=O)C1=C(C)NC(C)=C(C(=O)OCC=C)C1c1cccs1 | -5.1% (inactive)
CC(C)CNC(=S)NNC(=O)c1ccccc1OC(F)F | -9.6% (inactive)
COc1cccc(NC(=O)C2c3cc(OC)c(OC)cc3C(=O)N(C)C2c2cccnc2)c1 (stereo not given) | -8.1% (inactive)
O=C(CSCc1ccc([N+](=O)[O-])cc1)Nc1cccc(C(=O)Nc2ccccc2C(=O)O)c1 | -3.9% (inactive)
COc1cccc(/C=N/NC(=O)C(=O)N2CCCC2)c1 | -4.3% (inactive)
CCCCNC(=O)CSc1nnc(-c2ccco2)n1C | -1.7% (inactive)
O=C(c1cccc(F)c1)N1CCN(c2ccc([N+](=O)[O-])c(N3CCCCC3)c2)CC1 | 6.5% (inactive)
c1ccc2c(C[n+]3csc4ccccc43)cccc2c1 | -9% (inactive)
CCOc1ccc(C(CCc2ccccc2)NC(=O)c2ccc(OC)c(OC)c2)cc1OCC (stereo not given) | -23.6% (inactive)
CC(=O)c1cccc(NC(=O)Nc2ccc(C)cc2)c1 | 48.2% (inactive)
CCOc1ccc(NC(=O)Nc2ccc(N(C)C(C)=O)cc2)cc1 | 82.3% (active)
O=C(NNS(=O)(=O)c1ccc(Cl)cc1)C1CCN(Cc2ccccc2)CC1 | -4% (inactive)
Cc1occc1C(=O)NNC(=S)NCC(C)C | -18% (inactive)

Structure (SMILES) | inhibition
O=C(c1ccccc1)C(Cn1cncn1)C(Sc1ccccc1)c1ccccc1 (stereo not given) | -1.8% (inactive)
O=C(CN1C(=O)NC2(CCCC2)C1=O)Nc1ccc(F)c(F)c1F | -1.5% (inactive)
Cc1ccccc1OC/C(O)=C(\C#N)c1nc2ccccc2[nH]1 | -13.4% (inactive)
COC(=O)CN(C(=S)Nc1ccc(Cl)cc1)C1CC(=O)N(c2ccc(OC)cc2)C1=O (stereo not given) | 12.2% (inactive)
Cc1cc(C(=O)OCC(=O)Nc2ccc(F)c(F)c2)c(C)o1 | 7.9% (inactive)
O=C(/C=C/c1cc2c(cc1Br)OCO2)NCc1ccc(Cl)cc1 | 85.9% (active)
CC(CC(=O)Nc1cc(C(F)(F)F)ccc1Cl)c1ccccc1 (stereo not given) | 49.5% (inactive)
N#Cc1ccc(-c2ccc(Cl)cc2)nc1Oc1ccc(F)cc1 | 7.8% (inactive)
CS(=O)(=O)N(CC(=O)Nc1ccc(F)cc1F)c1cccc([N+](=O)[O-])c1 | 1.3% (inactive)
CCOc1ccc(NC(=O)Nc2cc(C)on2)cc1 | 2.9% (inactive)
Cn1c2ccccc2n2c(=O)c(=O)n(CC(=O)c3ccc(F)cc3)nc12 | -2% (inactive)
CCCCn1c(=S)[nH]c2cc(S(=O)(=O)N3CCCCC3)ccc21 | 6.5% (inactive)
c1ccc2c(CSCc3nc4ccccc4[nH]3)cccc2c1 | 10.5% (inactive)
CN(C)Cc1ccccc1C1(O)c2ccccc2CSc2ccccc21 (stereo not given) | 5.7% (inactive)
CC1CCN(C(NC(=O)c2ccco2)C(=O)c2ccccc2)CC1 (stereo not given) | -0.8% (inactive)
O=C(COc1ccc(Cl)cc1)NCCC1=CCCCC1 | 14.4% (inactive)
COC(=O)c1ccc(C(=O)Nc2cc(Cl)ccc2Cl)cc1NC(=O)c1ccccc1C | -1.7% (inactive)
N/C(=N\OC(=O)c1cc(-c2ccccc2)nc2ccccc12)c1ccncc1 | -2% (inactive)
CCOC(=O)NCc1ccc2c(c1)OCO2 | 4.7% (inactive)
CCOc1ccc(S(=O)(=O)Nc2nc3cc(OC)ccc3s2)cc1 | -14.5% (inactive)
COc1ccc(/C=C(/NC(=O)c2ccc(C)cc2)c2nc3ccccc3[nH]2)cc1OC | 1.8% (inactive)
CN(C)/C(CN1CCCCC1)=C1\N=C(c2ccccc2)OC1=O | 6.9% (inactive)
O=C(CNC(=O)Cc1ccccc1)NCC(=O)OCC(=O)c1ccccc1Cl | -0.5% (inactive)
CCCCNC(=O)c1onc(CSc2cccc(OC)c2)c1C(=O)O | -10.5% (inactive)
O=C(Cc1cccc2ccccc12)Nc1ccc2oc(-c3ccccc3)nc2c1 | 50% (inactive)
O=C(NNC(=O)c1cccnc1)Nc1ccccc1 | -21.5% (inactive)
COc1cccc(-c2nnc(SCCOc3ccc4c(C)cc(=O)oc4c3)o2)c1 | 12.2% (inactive)
